IP6K1 inhibitor = inhibitors of human IP6K1; IP6K1 kinase, ADP-Glo luminescence, 2 h; active compounds read low; activity change, % (series mostly up to about 58 µM); hit rate 0.81% among 140,000; Q92551; in the data active means activity change below about -25%; further: on the % scale 0 is the no-effect control and ±100 the full control effect
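ADP-Glo luminescence measures ADP made by human IP6K1 during a 2 h RT reaction with ATP/IP6 (mix at 1.3 mM/130 uM); top library doses 57.5 and 19.1 uM final.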
KDM5B inh = inhibitors of human KDM5B histone demethylase. Q9UGL1. Potency, µM (top dose mostly 57.7 µM), hits mostly inhibitors. AID 1347165. KDM5B demethylase, FDH-coupled NADH fluorescence (FDH is formaldehyde dehydrogenase). hit rate 2.6% among 220,000; active means well fitted inhibition curve with a large enough effect; inconclusive means small, poorly fitted or top-dose-only effect; inactive means no such curve, though single readings can be large or run the other way; further: potency means the concentration at half of the fitted maximal effect; 0% is about no effect; nearly all actives have a fitted effect of over 70% in size
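Coupled FDH/NAD⁺ fluorescence readout. KDM5BΔAP 200 nM final; compound titration, 10 min RT preincubation; substrate mix 12.5 µM H3K4me3, 25 µM 2-OG, 50 µM Fe(II), 100 µM ascorbate, 0.25 mM NAD⁺, 0.25 U/mL FDH; ΔRFU over 30 min.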
The depositor's hits bear a star; ! = a repeat was not active. Shown are actives, neighbours in structure and some others; about 2.7% of the full set was active somewhere.

COc1cc(F)ccc1-c1cc2c(ccn2CC2CCN(C)CC2)c(N2CCOCC2)n1 was read as IP6K1 inhibitor 11 and KDM5B inh inconclusive.
Screening CCCCn1c(=O)[nH]c(=O)c2c1nc(CNc1cc(F)ccc1C)n2CC returned KDM5B inh inactive.
Screening COc1cccc(C(=O)N2CCN(C(=O)C3CCCO3)CC2)c1 (stereo unspecified) returned KDM5B inh inactive.
Screening Cn1cccc1C(=O)N1CCc2nc3cc[nH]n3c(=O)c2C1 returned IP6K1 inhibitor 11 and KDM5B inh 32µM*.
`COc1ccc(-c2nc3cnccn3c2NCCC(=O)O)cc1` gave IP6K1 inhibitor 6 and KDM5B inh 28µM*.
For COCCn1cnc2ccc(-c3ccccc3)nc2c1=O the results were IP6K1 inhibitor -6 and KDM5B inh 35µM*.
For N#Cc1cccc(-c2cn3c(n2)N(C(=O)c2cnccn2)CCC3)c1 the results were IP6K1 inhibitor 8 and KDM5B inh inconclusive.
O=S(=O)(c1cccc(Br)c1)N1CCN(c2nc3ccccc3o2)CC1 was read as KDM5B inh inactive.
COc1ccc(Cl)cc1C(=O)NCc1nnc2c(-c3nc(C(C)C)no3)cccn12 was read as IP6K1 inhibitor -1 and KDM5B inh inactive.
Screening COc1ncccc1Nc1cnc2ccc(N(C)Cc3ccc(F)cc3)nn12 returned IP6K1 inhibitor -12 and KDM5B inh 32µM*.
COc1ccc(C(=O)N2CCCN(c3cc(-c4ccc(OC)cc4)[nH]n3)CC2)cc1 was read as IP6K1 inhibitor 3 and KDM5B inh inactive.
For C/C(=N\OC(=O)c1c(F)cccc1F)c1ccc(F)cc1F the results were KDM5B inh inactive.
COC(=O)c1scc(-c2ccc(C)cc2)c1S(=O)(=O)Nc1cccc(C)c1 was read as KDM5B inh inactive.
For COCc1nc2nc(-c3ccccc3)c(-c3ccc([S+](C)(=O)[O-])cc3)cc2n1C the results were IP6K1 inhibitor 9 and KDM5B inh 35µM*.
CCN(CC)C(=O)Cc1c(C)[nH]c2ccc(F)cc12 was read as KDM5B inh inactive.
For CN(C)C(=O)c1ccc2c(c1)N(C)C(CC(=O)NC(C)(CO)CO)CO2 (stereo unspecified) the results were IP6K1 inhibitor 1 and KDM5B inh inactive.
`O=C(Nc1ccc(=O)n2c1[C@@H]1C[C@@H](CN(C(=O)Nc3ccc(F)cc3)C1)C2)NC1CCCCC1` gave IP6K1 inhibitor 6 and KDM5B inh 20µM*.
CN(C)c1ccc(-c2nnc([C@H]3CCN(CC4CCCCC4)C3)o2)cc1 was read as IP6K1 inhibitor 3 and KDM5B inh 32µM*.
`Cc1cc(NCc2cncn2CC(C)C)n2nc(C)cc2n1` gave IP6K1 inhibitor 7 and KDM5B inh inconclusive.
Screening O=C(c1cncc(N2CCCC(CCc3cccc(F)c3)C2)n1)N1CCCCC1 (stereo unspecified) returned IP6K1 inhibitor 30 and KDM5B inh 25µM*.
Screening O=S(=O)(Nc1nc2ccccc2nc1Nc1ccccc1Cl)c1cccs1 returned KDM5B inh inactive.
Screening CC(C)NC(=O)c1nc(-c2ccc(F)cc2)c2ccccn12 returned IP6K1 inhibitor 6 and KDM5B inh 35µM*.
Screening CC(NC(=O)c1nn(C)c(=O)c2ccccc12)c1cccs1 (stereo unspecified) returned KDM5B inh inactive.
Screening CNC(=O)c1cccc2c(C)nnn12 returned IP6K1 inhibitor -4 and KDM5B inh 32µM*.
COc1cccc(N2C(=O)NC(=NC3CCCCC3)C23CCCN(Cc2ccc(F)cc2)C3)c1 (stereo unspecified) was read as IP6K1 inhibitor -19 and KDM5B inh inactive.
Screening COC[C@@H]1CN(C(=O)CCc2c(C)n[nH]c2C)C[C@H]1c1ccncc1 returned IP6K1 inhibitor -10 and KDM5B inh inactive.
Screening CC(C)C(=O)NN=C(c1ccccc1)c1ccccc1 returned KDM5B inh inactive.
Cn1ccc2c(C(=O)NCCc3cnc[nH]3)nc(-c3ccc([S+](C)(=O)[O-])cc3)cc21 was read as IP6K1 inhibitor 2 and KDM5B inh inactive.
Screening CCOc1ccc(C(=O)N2CCC3(CC2)CN(c2ncccn2)CC3CO)cc1 (stereo unspecified) returned IP6K1 inhibitor -1 and KDM5B inh 25µM*.
`O=C(c1ccc2cc[nH]c2c1)N1CCc2c(nc3cc(-c4ccccc4)[nH]n3c2=O)C1` gave IP6K1 inhibitor 10 and KDM5B inh 28µM*.
`CNC(=O)c1cccc(-c2cnc3[nH]cc(CC(=O)NCC(C)C)c3c2)c1` gave IP6K1 inhibitor -3 and KDM5B inh inactive.
`O=C(NCc1nnc2c(-c3nc(C4CC4)no3)cccn12)c1ccc2ccccc2n1` gave IP6K1 inhibitor 2 and KDM5B inh inactive.
For N#C/C(=C/c1ccc(-c2ccccc2C#N)o1)c1nc2ccccc2[nH]1 the results were KDM5B inh inactive.
Screening CCN1CCN(C(=O)c2cc(-c3cccc(C(F)(F)F)c3)nc3c2cnn3C)CC1 returned IP6K1 inhibitor 14.
`CC(C)N1C(=O)CO[C@H]2CCN(Cc3ccccn3)CC[C@@H]21` gave IP6K1 inhibitor -11 and KDM5B inh 35µM*.
CCN1C(=O)CCc2cc(NC(=O)c3ccc(C(C)C)cc3)ccc21 was read as IP6K1 inhibitor 3 and KDM5B inh inactive.
For O=c1cc(-c2ccncc2)oc2c(-c3ccc(CO)cc3)nccc12 the results were IP6K1 inhibitor -8 and KDM5B inh 35µM*.
COc1ccc(C(=O)NC2CCN(c3cc(-c4ccc(OC)cc4)[nH]n3)CC2)cc1 was read as IP6K1 inhibitor 15 and KDM5B inh inconclusive.
`O=C([C@H]1CCC[C@H](O)C1)N1CCN(c2ccnc3nncn23)CC1` gave IP6K1 inhibitor 7 and KDM5B inh inconclusive.
CC1(C)C2CC=C(/C=N/NC(=S)NCc3ccccc3)C1C2 (stereo unspecified) was read as KDM5B inh inactive.
`O=C(Nc1ccc(-c2nc3ccccc3o2)cc1)C1CCCC1` gave KDM5B inh inactive.
`O=C(NC1CC1)c1cc(-c2cccc(C(F)(F)F)c2)c2cccn2n1` gave IP6K1 inhibitor 4.
`O=C(CCc1conc1-c1cccc(F)c1)NCc1ccc(F)cc1` gave IP6K1 inhibitor 16 and KDM5B inh inactive.
`COc1ccc(CNC(=O)c2c(C)noc2-c2cccs2)cc1` gave IP6K1 inhibitor 1 and KDM5B inh inconclusive.
`O=C(Cc1ccccn1)NC1CCN(c2nc3ncccc3o2)CC1` gave IP6K1 inhibitor -10 and KDM5B inh 25µM*!.
For COc1cccc(-c2ccccc2NC(=O)C2CCN(Cc3cc(OC)ccc3O)CC2)c1 the results were IP6K1 inhibitor 19 and KDM5B inh 16µM*.
CCOC(=O)c1ccc(NC(=O)CCc2nc3cccnc3n2Cc2cccs2)cc1 was read as IP6K1 inhibitor 19 and KDM5B inh inconclusive.
`N#CC[C@H](C1CCCC1)n1cc(-c2ncnc3[nH]ccc23)cn1` gave IP6K1 inhibitor -2.
For O=C(c1cn(-c2ccccc2)nc1-c1cccnc1)N1CCN(c2ccc(F)cc2)CC1 the results were KDM5B inh inactive.
Screening COc1ccc2c(C)c(CC(=O)NCCc3ccccc3F)c(=O)oc2c1C returned KDM5B inh inactive.

Source: PubChem (National Center for Advancing Translational Sciences (NCATS))
